Assay results published in PubChem BioAssay (NCATS).
Results filed as inconclusive are left out. The source made the active and inactive calls. The call rests on the fitted dose curve; in most records, active means well fitted inhibition curve with a large enough effect; inconclusive means small, poorly fitted or top-dose-only effect; inactive means no such curve, though single readings can be large or run the other way.

Test system: Zika virus NS2B-NS3 protease (unlinked complex)
Test: Primary screen GU Rhodamine qHTS for Zika virus inhibitors: Unlinked NS2B-NS3 protease assay (AID 1347159); further: nearly all actives have a fitted effect of over 60% in size
Details: Recombinant ZIKV NS2B-NS3 protease, Rhodamine110 substrate fluorescence; series mostly up to 107 µM; activity change, negative = inhibition: at the top concentration
Outline: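 A qHTS format was used, with compound concentrations ranging up to 114 microM. Each compound was preincubated with 25 nM NS2B-NS3 protease, and the substrate was then added at 1.5 microM. Curves were fitted with a 4-parameter Hill model.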
On the % scale 0 is the no-effect control and ±100 the full control effect; potency means the concentration at half of the fitted maximal effect.

Structure (SMILES) | activity change, negative = inhibition | Potency
COc1ccccc1-n1c(SCC(=O)Nc2nc3ccc(C)cc3s2)nc2c(c1=O)SCC2 | 1.58% [at 57.1 µM] (inactive) | 
CCOC(=O)c1ccnc(CNCC(=O)N(CC)CCN(C)C)c1 | 0% (inactive) | 
CC(C)Nc1cc(-c2c[nH]c(C(=O)N[C@H](CO)c3cccc(Cl)c3)c2)c(Cl)cn1 |  | 44.7 µM (active)
CC(C)[C@@H](C)/C=C/[C@@H](C)[C@H]1CC[C@H]2C3=CC=C4C[C@@H](O)CC[C@]4(C)[C@H]3CC[C@]12C | 29.7% [at 57.1 µM] (inactive) | 
NCCOCCOCCNC(=O)Cc1ccc(Nc2nc(NCc3ccc(F)cc3)nc(NCC3CCCCC3)n2)cc1 | -62.3% (inactive) | 
CC(=O)N[C@H]1CCN(c2ccc(C3=NOC(CN[S+](=O)([O-])C(C)C)C3)cc2F)C1 (some centres undefined) | 19.2% (inactive) | 
CCOc1nc2cccc(C(=O)O)c2n1Cc1ccc(-c2ccccc2-c2noc(=O)[nH]2)cc1 | -10.6% (inactive) | 
CC(C)=CCCC1(C)Oc2cc3c(c4c2C2C(O4)C(C)(O)CCC21)CN(C(CCC(=O)O)C(=O)O)C3=O (centres undefined) | -4.11% [at 57.1 µM] (inactive) | 
CCOC(=O)c1c(C)nn(-c2cccc([N+](=O)[O-])c2)c1C | 23.5% (inactive) | 
CC(C)NC[C@H](O)COc1ccc(CCOCC2CC2)cc1 | 0% (inactive) | 
O=C(NC[C@H](O)CN1CCc2ccccc2C1)c1cc(NC2COC2)ncn1 | 6.65% (inactive) | 
CN1C(=O)c2ccccc2-n2c(nc3ccccc3c2=O)/C1=C/c1ccccc1 | -10.7% (inactive) | 
CC1CCC2(C)C(CC(O)C(O)C23CO3)C1(C)CCC1=CC(=O)OC1O (centres undefined) | -1.31% (inactive) | 
c1ccc(Cc2ncc3c(n2)CCNCC3)cc1 | 29.8% (inactive) | 
O=C(/C=C/c1ccc(O)cc1)OCC1=CC2OC(=O)C3=CO[C@@H](O[C@@H]4O[C@H](CO)[C@@H](O)[C@H](O)[C@H]4O)[C@H]1[C@@H]32 (some centres undefined) | -15% [at 57.1 µM] (inactive) | 
N#Cc1ccnc(N2C(=O)CC[C@H]2C(=O)N(c2cncc(F)c2)[C@H](C(=O)NC2CC(F)(F)C2)c2ccccc2Cl)c1 | 0% (inactive) | 
Cc1cc(N2CCCCC2)nc2ccccc12 | 13.1% (inactive) | 
CN(NC(=O)CC(=O)NN(C)C(=S)c1ccccc1)C(=S)c1ccccc1 | 0% (inactive) | 
CC(NC(=O)CC(=O)O)c1nc2ccccc2c(=O)[nH]1 (centres undefined) |  | 44.7 µM (active)
COc1ccc2c(c1)OC[C@]1(O)c3cc4c(cc3O[C@H]21)OCO4 | 0.148% (inactive) | 

Structure (SMILES) | activity change, negative = inhibition | Potency
Cc1nnc(C(C)C)n1C1CC2CCC(C1)N2CCC(NC(=O)C1CCC(F)(F)CC1)c1ccccc1 (centres undefined) | -3.34% (inactive) | 
CCC[C@@H]1C[C@@H](C(=O)N[C@H](C(C)Cl)[C@H]2O[C@H](SC)[C@H](O)[C@@H](O)[C@H]2O)N(C)C1 (some centres undefined) | 27.7% (inactive) | 
C=C1C(OC(C)=O)C(=O)C2C(C)(C)C(OC(C)=O)CCC2(C)C1CC(OC(C)=O)/C(C)=C/COC(C)=O (centres undefined) | 9.31% [at 57.1 µM] (inactive) | 
O=C(OCc1cccc(O)c1O[C@@H]1O[C@H](CO)[C@@H](O)[C@H](O)[C@H]1O)C1(O)C(=O)C2C=CC1C1C=CC(=O)C(O)(C(=O)OCc3cccc(O)c3O[C@@H]3O[C@H](CO)[C@@H](O)[C@H](O)[C@H]3O)C21 (some centres undefined) | 11% [at 32.5 µM] (inactive) | 
CN1C(=O)c2ccccc2-n2c(nc3ccccc3c2=O)[C@@]12O[C@H]2c1ccccc1 | 1.53% (inactive) | 
O=C1NCc2nc3ccccc3c(=O)n2C1Cc1c[nH]c2ccccc12 (centres undefined) | 4% (inactive) | 
CC1=C2CC3OC3(C)CCC3OC3(C)CC2OC1=O (centres undefined) | 44.7% (inactive) | 
C=C1CC/C=C(/CO)C(=O)C[C@@H]2[C@@H]1CC2(C)C | 17.4% (inactive) | 
CC(C)(C)c1cc(CN2CCN(CC(O)c3ccc(Cl)cc3)CC2)cc(C(C)(C)C)c1O (centres undefined) | 25.2% (inactive) | 
CC1(C)CCCC2(C)C3=C(C(=O)OC3O)C(O)CC12 (centres undefined) | 12.7% (inactive) | 
CCNC(=O)CCC/C=C\C[C@@H]1[C@@H](/C=C/C(O)CCc2ccccc2)[C@@H](O)C[C@@H]1O (some centres undefined) | -9.05% (inactive) | 
C=C1C2=CC(O)C(C)C1(C)CC/C(C)=C/CCC1(C)OC1C2=O (centres undefined) | 3.5% (inactive) | 
Nc1ncnc2c1ncn2[C@H]1CCCO1 | -2.62% (inactive) | 
CC1CCC2C(C)(C)C(O)CCC2(C)C12Cc1c(O)cc3c(c1O2)CN(C(CCC(N)=O)C(=O)O)C3=O (centres undefined) | -11.6% [at 57.1 µM] (inactive) | 
CCC(CCO[C@@H]1O[C@H](CO[C@H]2OC[C@](O)(CO)[C@H]2O)[C@@H](O)[C@H](O)[C@H]1O)C(C)(C)O (some centres undefined) | 13.2% [at 57.1 µM] (inactive) | 
C[C@@H]1C/C=C/C=C\C=C\C=C\[C@H](O[C@@H]2O[C@H](C)[C@@H](O)[C@H](N)[C@@H]2O)C[C@@H]2O[C@](O)(C[C@@H](O)C[C@H]3O[C@@H]3/C=C/C(=O)O1)C[C@H](O)[C@H]2C(=O)O | 13% [at 32.5 µM] (inactive) | 
CC1(C)CC2C(O)C3=C(CC(C)(O)C2C1)C(=O)OC3O (centres undefined) | 0% (inactive) | 
CC[C@H]1OC(=O)[C@H](C)[C@@H](O[C@H]2C[C@@](C)(OC)[C@@H](O)[C@H](C)O2)[C@H](C)[C@@H](O[C@@H]2O[C@H](C)C[C@H](N(C)C)[C@H]2O)[C@@](C)(O)C[C@@H](C)[C@@H]2N[C@@H](COCCOC)OC([C@H]2C)[C@]1(C)O | -15.4% (inactive) | 
CC1(C)C[C@H]2C3=CCC4[C@@]5(C)CC[C@H](O[C@H]6O[C@H](C(=O)O)[C@@H](O)[C@H](O)[C@H]6O[C@H]6O[C@H](CO)[C@@H](O)[C@H](O)[C@H]6O[C@@H]6O[C@H](CO)[C@@H](O)[C@H](O)[C@H]6O)[C@](C)(CO)C5CC[C@@]4(C)[C@]3(C)CC[C@@]2(C)[C@H](O[C@@H]2OC[C@H](O)[C@H](OC3O[C@H](CO)[C@@H](O)[C@H](O)[C@H]3O)[C@H]2O)[C@@H]1O (some centres undefined) | 6.08% [at 19.1 µM] (inactive) | 
